# High-throughput results (PubChem)
# HCV inh = qHTS Assay for Inhibitors of Hepatitis C Virus (HCV); Potency, µM (doses to about 41.8 µM), without a hit: top-dose activity change, negative = inhibition, usual class: inhibitors; 340,000 tested, 3.4% active; Huh7.5.1 HCVcc-Cre infection, luciferase reporter, 44 h; active = well fitted inhibition curve with a large enough effect; inconclusive = small, poorly fitted or top-dose-only effect, or another doubt; inactive = no such curve, though single readings can be large or run the other way; also: potency is read from the fitted curve at half-maximal effect
#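 Seed cells (1,000/well) for 4 h; treat with compound and infect with HCVcc-Cre, moi about 0.5. Incubate 44 h, then detect luciferase activity.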
# VACV mCherry inh = qHTS for Stage-Specific Inhibitors of Vaccinia Orthopoxvirus: mCherry Reporter Primary qHTS. Vaccinia virus mCherry reporter infection, fluorescence. Potency, µM (series often up to 36.5 µM), without a hit: top-dose activity change, negative = inhibition, usual class: inhibitors. 310,000 tested, 0.63% active; calls by dose curve; tested in A549 cells; also: potency is read from the fitted curve at half-maximal effect; nearly all actives have a fitted effect of over 35% in size
# HCMV antiviral = qHTS Assay for inhibitors of the human cytomegalovirus (HCMV); HFF cells, HCMV-luciferase reporter, 72 h; active compounds read low; activity change, negative = inhibition, % at 57.5 µM; 410,000 tested, 4.5% active; AID 1259415, 2018; in the data active = activity change below about -60%; inconclusive = no clear call, values can overlap the other calls; inactive = above about -39%
#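 HFF cells seeded 16 h at 37C, treated with compounds, infected with luciferase-reporter HCMV at MOI 1 PFU/cell; luciferase read at 72 h post infection, normalized to buffer-only and Salinomycin controls.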
# LASV entry inh = qHTS for Inhibitors of binding or entry into cells for Lassa Virus; Lassa virus pseudotype entry inhibition, cell reporter; Potency, µM (titrated, usually from 37.9 µM), without a hit: top-dose activity change, negative = inhibition, actives largely listed as inhibitors; 300,000 tested, 1.2% active; AID 540256, 2011; calls by dose curve; tested in HEK293 cells; also: potency is read from the fitted curve at half-maximal effect; nearly all actives have a fitted effect of over 50% in size
# Marburg entry inh = qHTS for inhibitors of binding or entry into cells for Marburg Virus | AID 540276, 2011 | Potency, µM (doses to about 37.8 µM), for the others: at the top dose activity change, negative = inhibition, hits mostly inhibitors | Marburg virus pseudotyped entry inhibition, cell reporter | 300,000 tested, 1.8% active; calls by dose curve; tested in HEK293 cells; also: potency is read from the fitted curve at half-maximal effect
# VACV Venus inh = qHTS for Stage-Specific Inhibitors of Vaccinia Orthopoxvirus: Venus Reporter Primary qHTS; AID 720580, 2013; Potency, µM (series often up to 36.5 µM), without a hit: at the highest dose activity change, negative = inhibition, hits mostly inhibitors; 330,000 tested, 0.46% active; Vaccinia virus Venus reporter expression, fluorescence; calls by dose curve; tested in A549 cells; also: potency is read from the fitted curve at half-maximal effect; nearly all actives have a fitted effect of over 30% in size
# The depositor's hits bear a star; i = inactive; ? = inconclusive; . = not tested or not shown; + = active, no number; ! = not active in a repeat; [ ] = another dose, or the depositor's remark. Rows were chosen to be rich in hits. Some 7.8% of all compounds tested hit in one or more screens of this group. % is scaled to controls: 0 for no effect and ±100 for the full control effect.
SMILES,HCV inh,VACV mCherry inh,HCMV antiviral,LASV entry inh,Marburg entry inh,VACV Venus inh
CCn1c(C(=O)NCc2ccccc2Br)cc2oc3ccccc3c21,.,?,-71*,.,?,23%
COc1ccc(-c2c[n+]3c4n2CCCCC4=C(c2ccc(Br)cc2)C3)cc1,?,i,-100*,-85%,?,-6%
O=C(c1ccc(-c2cc3ccccc3oc2=O)cc1)N1CCN(c2ccc(Cl)cc2[N+](=O)[O-])CC1,10µM*,i,?,-4%,3%,-21%
COc1ccc(NS(=O)(=O)c2ccc3c(c2)OCCO3)cc1OC,6.3µM*,-27%,-75*,-14%[46.1 µM],?,-6%
COc1ccc(S(=O)(=O)N2CCN(c3ccccc3)CC2)cc1C(=O)N1CCCC1,.,-7%,-7,?,6%,-17%
S=c1[nH]nc(COc2ccccc2)n1/N=C/c1ccc(Br)cc1,3%,.,-16,.,.,.
CCCCCn1c(N)c(-c2nc3ccccc3s2)c2c([N+](=O)[O-])nn(CC)c(=O)c21,11µM*,.,-6,11%,2.9µM*,.
COc1ccc(Nc2cc3[nH]c(-c4cccc(C(F)(F)F)c4)cc3cn2)cc1,.,.,-26,.,.,.
CC(C)(C)C(=O)/C(=C\c1ccc([N+](=O)[O-])cc1)n1cncn1,3.2µM*,.,.,.,.,.
Cc1ccc2c(c1)nnn2C1CCN(S(C)(=O)=O)CC1,-4%,-5%,15,-7%,3%[46.1 µM],6%
CCCS(=O)(=O)N1CC(=O)N(c2cccc(Cl)c2)C(C)(C(=O)NC2CCCCC2)C1 (stereo not drawn),.,-4%,0,0%[46.1 µM],.,-9%
CCCCN1C(=O)/C(=C2/Sc3ccccc3N2C)S/C1=N\c1ncn[nH]1,-14%,.,-78*,.,.,.
CCOc1ccc(NC(=O)C2CCC(CNS(=O)(=O)c3ccc4c(c3)CCCC(=O)N4)CC2)cc1 (stereo not drawn),.,-6%,-10,29%[46.1 µM],.,0%
CCOC(=O)c1cnc2ccc(OCC)cc2c1N1CCN(C)CC1,?,.,14,-4%,?,-16%
COc1ccc(-n2cc(CNCCc3cscn3)c(-c3ccccc3Cl)n2)cc1,-2%,-14%,-37,-27%[46.1 µM],?,-11%
O=C(N/N=C/c1cccc2cccnc12)c1ccccc1O,?,.,-103*,.,.,.
O=C(COc1ccc([N+](=O)[O-])cc1)Nc1ccccc1N1CCCC1,5%,.,-64*,.,.,.
O=C(NCCC1=CCCCC1)C1CCC(CNc2nc(=S)[nH]c3ccccc23)CC1 (stereo not drawn),?,?,-62*,.,-6%[46.1 µM],-6%
Cc1ccc(S(=O)(=O)Nc2ccc3c(c2)CC(=O)N([C@H](C)CO)C[C@@H](C)[C@H](CN(C)S(=O)(=O)c2ccccc2)O3)cc1,8%,i,38,.,.,1%
C/C(=N\NC(N)=S)c1ccc(Cl)s1,-10%,0.35µM*,-67*,-11%,-11%,?
CCOCCCn1c(=NC(=O)c2ccco2)c(C(=O)OCC)cc2c(=O)n3cccc(C)c3nc21,11µM*,.,-8,.,.,.
C=CCc1cc(C(=O)N2CCCCC2)ccc1O,-9%,.,-71*,16%,-15%,.
Cc1ccc(S(=O)(=O)N(C)c2ccc(C(=O)Nc3ccccn3)cc2)cc1,-24%,-4%,-1,-10%,13%,-10%
c1ccc2c(c1)OCCOCCOCCOCCOCCOc1ccccc1OCCOCCOCCO2,?,?,-98*,?,?,-27%
CC(C)CO/N=C1/C[C@@H](O)[C@@H](O)[C@@H]2[C@@H]3C(=O)N(c4cccc(Oc5ccccc5)c4)C(=O)[C@H]3CC[C@@H]12,.,.,.,.,-1%[14.2 µM],.
SMILES,HCV inh,VACV mCherry inh,HCMV antiviral,LASV entry inh,Marburg entry inh,VACV Venus inh
COc1ccc(CNC(=S)NCc2ccc(F)cc2)cc1OC,?,-2%,-63*,-14%[46.1 µM],-3%[46.1 µM],-12%
Cc1ccc(NC(=O)NCc2ccc3c(c2)CCN3C(=O)c2ccccc2)c(Cl)c1,.,?,-31,-13%[46.1 µM],.,?
CN(C)NC(=S)NC(=O)C12CC3CC(CC(C3)C1)C2,-3%,i,28,-1%,?,-10%
Cc1nc2ccccc2c(=O)n1/N=C/c1c(O)ccc2ccccc12,-15%,13µM*,-31,0%[46.1 µM],-16%[46.1 µM],?
COc1ccc(CCC(=O)Nc2cc(Cl)ccc2N2CCN(C)CC2)cc1,?,.,-3,-27%,?,?
Cc1ccc(-n2c(=O)c3c(cnn3C)n(CC(=O)Nc3cccc(C)c3)c2=O)cc1,.,-10%,13,14%[46.1 µM],-14%[46.1 µM],0%
CCOc1ccc2[nH]c3c(NCCCOC)ncnc3c2c1,-24%,.,36,.,.,.
CC(C)(C)c1ccc(O[C@@H]2[C@H](O)CO[C@@H]2C=CC#Cc2ccccc2)cc1,.,.,.,.,-9%[14.2 µM],.
CCNCCC(CCC(C)C)c1ccc2c(c1)OCO2 (stereo not drawn),?,?,45,-7%[46.1 µM],8.9µM*,-17%
COc1cccc(-c2nc(-c3ccc(NC(=O)Cc4ccccc4OC)cc3)no2)c1,6.3µM*,i,.,-9%,-4%,10%
CCN(Cc1ccncc1)Cc1ccc2c(c1)CN(C(=O)c1ccccc1)CCO2,.,-7%,.,.,.,5%
Cc1ccc(OCCCn2c(-c3ccc(Cl)cc3)nc3ccccc3c2=O)c(C)c1,.,-7%,19,9%[46.1 µM],1%[46.1 µM],0%
Cc1ccc(C)c(N2CCN(C(=O)CN3C(=O)CSc4c3c(C)nn4-c3ccccc3)CC2)c1,.,-4%,-9,11%[46.1 µM],.,-7%
CC(=O)N1Cc2cc(C(=O)NCC(F)(F)F)nc(-c3cccc(-c4cccnc4)c3)c2[C@@H]1CCO,.,-7%,-81*,.,.,-22%
Cc1ccc(NC(=O)Cn2c(=O)n(CCC(=O)NCCc3ccccc3)c(=O)c3ccccc32)cc1,.,-9%,10,?,9%[46.1 µM],-8%
COc1ccc(S(=O)(=O)Nc2cc3c(C(C)=O)c(C)oc3c3ccccc23)cc1,18µM*,-25%,-76*,?,?,?
O=c1[nH]c2cccnc2n1-c1cccc([N+](=O)[O-])c1,18%,-21%,-85*,4%,13%[46.1 µM],-8%
O=C(NCCc1nc2ccccc2[nH]1)c1cccc(Br)c1,?,-11%,-70*,2%,1%[46.1 µM],-8%
CCOC(=O)[C@]12CCCC=C1N(CCC1=CCCCC1)C(=O)[C@H](CC(=O)NCC13CC4CC(CC(C4)C1)C3)C2,.,-12%,-26,.,.,-24%
COc1cccc(CNC(=O)c2c(OC)cc(=O)n3c2CCN(C(=O)c2ccc(C)nc2)CC3)c1,.,i,.,.,.,0%
CC(=O)NNC(=O)c1[nH]c2ccc(Cl)cc2c1-c1ccccc1,9%,.,-4,.,.,.
COc1ccc(CCNS(=O)(=O)c2ccc(F)c(C(=O)Nc3ccc(Cl)cc3)c2)cc1OC,.,-28%,-31,?,.,?
CC(C)(C)NC(=O)C(c1ccc(-c2ccccc2)cc1)N(C[C@H]1CC[C@@H]([C@@H]2CC[C@H](CO)O2)O1)C(=O)c1ccc(-c2ccccc2)cc1 (stereo partly drawn),-24%,28µM*,.,.,.,?
CC(=O)Nc1ccc(NC(=O)c2cc([N+](=O)[O-])cc([N+](=O)[O-])c2)cc1,-1%,-30%,-29,-1%[46.1 µM],5%[46.1 µM],-10%
